Assay results published in PubChem BioAssay AID2314 (National Center for Advancing Translational Sciences (NCATS), 2010).
In all, about 300,000 compounds went through this assay and about 37,000 (12%) were called active. No stated cut-off is given here; in the data, active means max response mostly above about 13% (no sharp cut-off); inactive means mostly below about 14%. The entries come from a sample that favours actives as a whole.

assay: Cycloheximide Counterscreen for Small Molecule Inhibitors of Shiga Toxin; conditions: cell reporter, cycloheximide protein synthesis inhibition counterscreen; active compounds read high; further: read at 38.3 µM for the half of the compounds with a filed dose; 0% is about no effect

SMILES	max response
Cc1ccc(-c2ccnc3[nH]n(-c4ccccc4)c(=O)c23)cc1	4.53% (inactive)
Cc1cc(C)n2nc(C(=O)N(C)C(c3ccccc3)c3ccccc3)nc2n1	-3.94% (inactive)
O=C1c2ccccc2NC(c2ccccn2)N1NS(=O)(=O)c1ccccc1 (centres undefined)	3.3% (inactive)
O=C(Nc1ccc(Br)cc1)c1cccc(NC(=O)C2C3CC4OC(=O)C2C4C3)c1 (centres undefined)	14% (inactive)
CC(=O)N1CCC(C(=O)OCc2ccc(Cl)cc2)(c2ccccc2)CC1	1.9% (inactive)
O=C(N/N=C/C=C/c1ccco1)c1cccs1	46% (active)
Cn1ccc(NC(=O)Nc2ccc(Cl)cc2)n1	36.8% (active)
CS(=O)(=O)N(Cc1ccccc1)c1ccc(C(=O)NN=C2CCCCCC2)cc1	0.492% (inactive)
CC1CCN(C(=S)c2cccc([N+](=O)[O-])c2)CC1	-0.525% (inactive)
O=C(Nc1ccc(F)cc1)c1ccc(S(=O)(=O)NCc2cccnc2)cc1	13% (inactive)
Cc1ccc(OCCOc2cccc(/C=N/NC(N)=O)c2)cc1	15.2% (active)
COc1ccc(OCC(=O)N2CCN(C(=O)c3cccs3)CC2)cc1	-2.3% (inactive)
O=c1cc(-c2ccccc2)[nH]c2cc(F)ccc12	-3.07% (inactive)
Cc1oc2cc([N+](=O)[O-])c(O)c([N+](=O)[O-])c2c1C(=O)c1ccc(Br)cc1	-7.47% (inactive)
COCCNC(=O)/C(C#N)=C/c1nc(N(C)C)n(-c2ccc(F)cc2)c1Cl	6.45% (inactive)
CC(C)Oc1ccc(Oc2ccc(C(F)(F)F)cn2)cc1	10.2% (inactive)
Clc1ccc(C2[C@H]3CN(CC4CCCCC4)[C@H](c4ccccc4)C34CC2(c2cccnc2)C4)cn1 (some centres undefined)	-6.35% (inactive)
O=C(Nc1ccccc1-c1ccccc1)c1ccccc1[N+](=O)[O-]	-3.24% (inactive)
CCOC(=O)C1(CC2CCCCO2)CCN(Cc2nc(-c3cccs3)oc2C)CC1 (centres undefined)	-1.4% (inactive)
O=C(O)CSc1c2c(nc3cc(C(=O)Nc4cccc(C(F)(F)F)c4)ccc13)CCCC2	-2.41% (inactive)
Cc1c(CN2CCC(n3nccc3NC(=O)CCc3ccccc3)CC2)cnn1C	0.463% (inactive)
O=[N+]([O-])c1ccccc1/C=C/CN1CCC(O)CC1	0.466% (inactive)
O=[N+]([O-])c1ccc(N2CCN(c3ccc(F)cc3)CC2)cn1	-1.96% (inactive)
COc1ccccc1N1CCN(C(=O)c2ccc(Cl)c(S(=O)(=O)N3CCCC3)c2)CC1	1.2% (inactive)

SMILES	max response
N/C(=N\OC(=O)CCc1ccccc1)c1cccnc1	27.3% (active)
CCCCNC(=O)C1CCC(=O)N1CCc1ccccc1 (centres undefined)	-3.51% (inactive)
COCc1cc(C)n(CC(=O)NCC2CCCO2)c(=O)c1C#N (centres undefined)	-6.37% (inactive)
CC(=O)Oc1ccccc1C(=O)Nc1ncc([N+](=O)[O-])s1	29.9% (active)
Cc1cccc(NC(=O)c2nnn(-c3cccc(C(F)(F)F)c3)c2N)c1	19.9% (inactive)
C/C(=N/NC(=S)Nc1ccccc1)c1ccc2c(c1)OCO2	33.6% (active)
Cc1cc([N+](=O)[O-])ccc1NC(=O)C1CCCO1 (centres undefined)	3.91% (inactive)
O=C(NC(c1ccccc1)c1ccccc1)N1CCN(CCO)CC1	-1.21% (inactive)
Cc1cccc(N(CC(=O)Nc2ccc(-c3nc4ccc(C)cc4s3)cc2)S(C)(=O)=O)c1	43% (active)
Cc1ccc(C(=O)Cn2cc([N+](=O)[O-])nc2C)cc1	-1.83% (inactive)
COc1ccc2oc(=O)c(C(=O)N3CCCc4ccccc43)cc2c1	0.681% (inactive)
CCOC(=O)COc1nc(C)cc(C(F)(F)F)c1C#N	-3.74% (inactive)
CC(=O)Nc1ccc(S(=O)(=O)NCC(=O)OCc2cc(=O)oc3ccc4ccccc4c23)cc1	-2.56% (inactive)
Cc1ccc(S(=O)(=O)Oc2ccc(/C=N/NC(=O)c3ccncc3)cc2)cc1	6.52% (inactive)
CCCCN(CC)C(=O)C1CCCN(S(=O)(=O)c2cccc3nsnc23)C1 (centres undefined)	-3.7% (inactive)
O=C(c1ccc(F)cc1)N1CCC(n2nnc3ccccc32)CC1	50% (active)
Cc1c(C(=O)OC(C)C)sc(NC(=O)c2cccnc2)c1C#N	1.72% (inactive)
Cc1ccc(C(=O)Nc2nc(N)n(-c3ccccc3)n2)cc1	20.3% (active)
CCOC(=O)N1CCN(S(=O)(=O)c2ccc(OC)cc2)CC1	-1.81% (inactive)
Cc1ccc(NS(=O)(=O)c2ccc(-c3coc(C)n3)cc2)c(C)c1	4.71% (inactive)
O=C(Nc1nnc(-c2ccccc2)o1)c1cc(-c2cccs2)nc2ccccc12	-2.91% (inactive)
CCCCCCC(=O)Nc1nc(C)c(-c2csc(Nc3cccc(OC)c3)n2)s1	-1.06% (inactive)
Cc1ccc(CN(CC(=O)NCC2CCCO2)S(=O)(=O)c2ccc(C)cc2)cc1 (centres undefined)	-1.68% (inactive)
COc1ccc(C2=NN(c3ccccc3)C(c3cccs3)C2)cc1 (centres undefined)	0.803% (inactive)

SMILES	max response
Cc1cccc(C(=O)Nc2ccccc2N2CCN(c3ccc(F)cc3)CC2)c1	-0.148% (inactive)
CC(=O)N1c2ccc(S(=O)(=O)N3CCCC(C(=O)Nc4ccc(C)cc4C)C3)cc2CC1C (centres undefined)	-0.234% (inactive)
Cc1cccc(-c2nc(Nc3ccc(O)cc3)c3ccccc3n2)c1	-0.236% (inactive)
CC(=O)c1cccc(-n2nnnc2SCC(=O)NNC(=O)C2CCCCC2)c1	0.0917% (inactive)
CCn1c2ccccc2c2cc(NC(=O)Nc3ccc([N+](=O)[O-])cc3C)ccc21	1.99% (inactive)
O=S(=O)(c1cccc2nonc12)N1CCN(c2cccc(Cl)c2)CC1	0.53% (inactive)
O=C(Nc1nnc(S(=O)(=O)N2CCCCCC2)s1)c1cccc(Br)c1	-2.43% (inactive)
Cc1ccc(C(=O)Nc2nnc(-c3ccncc3)s2)o1	0.697% (inactive)
O=C(CN1C(=O)S/C(=C\c2ccccc2Cl)C1=O)NC1C=CS(=O)(=O)C1 (centres undefined)	1% (inactive)
CC(C)Oc1ccc(CC(=O)NNC(=S)Nc2ccc(Br)cc2)cc1	-3.17% (inactive)
Cc1ccc(OCCCn2c(=O)oc3ccccc32)cc1	33.3% (active)
Cc1ccc(NC(=O)CCC(=O)N/N=C/c2ccco2)c(C)c1	-1.51% (inactive)
COc1cccc(N(CC(=O)N2CCc3ccccc3C2)S(C)(=O)=O)c1	-1.63% (inactive)
C=CCNC(=O)c1ccc(C)c(Br)c1	5.91% (inactive)
CC(C)n1cnc2c(Nc3cccc(Cl)c3)nc(N(CCO)CCCO)nc21	-7.35% (inactive)
O=C(CC1SCCNC1=O)Nc1ccc(Cl)cc1 (centres undefined)	21.9% (active)
Cc1ccc(SCC(=O)c2cc(C)c(OC(=S)N(C)C)c(C)c2)cc1	26.1% (active)
CC(C)C(=O)Nc1cccc(NC(=O)c2ccc([N+](=O)[O-])cc2Cl)c1	27.7% (active)
N/C(=N\OC(=O)c1cc(-c2ccccc2)nc2ccccc12)c1ccncc1	-3.22% (inactive)
C/C(=N\NC(=O)c1nc(C)cc(C)n1)c1ccccc1	31.4% (active)
Cc1nc(C(=O)Nc2ccc(Cl)cc2)sc1C1(C)CC(c2ccccc2)=NO1 (centres undefined)	9.03% (inactive)
Cc1ccc(S(=O)(=O)N(C)C)cc1NC(=O)C1Cc2ccccc2CN1C(=O)c1ccco1 (centres undefined)	-2.92% (inactive)
CC(=O)NCCC(=O)Nc1cc(S(=O)(=O)N2CCCCC2)ccc1Oc1cccc(C)c1	-3.52% (inactive)
COc1ccc([N+](=O)[O-])cc1C1NN=C(c2cccc3ccccc23)S1 (centres undefined)	-2.19% (inactive)

SMILES	max response
COc1ccc(NC2=CC(=S)NC(C)(C)C2)cc1	-1.18% (inactive)
Cc1ccc(C(=O)Nc2sc(Cc3ccc4c(c3)OCO4)c(C)c2C(N)=O)cc1	-4.2% (inactive)
CC(Nc1nc(C(F)(F)F)nc2ccccc12)c1cccs1 (centres undefined)	-5.02% (inactive)
CC(=O)NNC1=Nc2ccccc2N(C)C(C)C1 (centres undefined)	-2.23% (inactive)
O=C(Cc1ccsc1)N1CCN(S(=O)(=O)c2cc(C(F)(F)F)cc(C(F)(F)F)c2)CC1	-2.13% (inactive)
COc1ccc(N2CCN(S(=O)(=O)c3ccc4c(c3)N(C(C)=O)CCO4)CC2)cc1	2.5% (inactive)
Cc1nc2ccc(NC(=S)N3CCC(C)CC3)cc2nc1C	29.7% (active)
Clc1ccccc1CSc1nnc(-c2ccco2)c(-c2ccco2)n1	8.29% (inactive)
O=C(c1ccc(Br)o1)N(c1ccccn1)C1CCCCC1	0.638% (inactive)
Cc1ccc(C2NC(C(=O)O)CS2)cc1 (centres undefined)	1.34% (inactive)
O=C(Nc1ccc2ccccc2c1)/C(=C/c1cccc(Br)c1)NC(=O)c1ccco1	-5.2% (inactive)
CNc1nc(Nc2ccc(C)c(Cl)c2)nc(N)c1[N+](=O)[O-]	32.5% (active)
CC(C)=CCN1CCN(Cc2cc3ccccc3[nH]2)CC1CCO (centres undefined)	-3.61% (inactive)
O=C(c1ccc(Oc2ccc(Cl)cc2)c([N+](=O)[O-])c1)N1CCCC1	-3.06% (inactive)
COc1ccc(N2CCN(C(C)=C3C(=O)c4ccccc4C3=O)CC2)cc1	40.7% (active)
O=C(c1cnn(-c2ccc(Cl)cc2)c1)c1ccccc1O	60.1% (active)
O=C(O)CCCC(=O)Nc1ccc(Oc2cccc(C(F)(F)F)c2)nc1	5.78% (inactive)
O=c1/c(=C/c2ccc(CNS(=O)(=O)c3ccccc3)o2)sc2n1CCN=2	-4.34% (inactive)
COc1ccc(-c2ccc(CCC(=O)O)n2NC(=O)c2ccc(C(C)(C)C)cc2)cc1	15.2% (inactive)
O=C(OCC(=O)c1cccs1)C1=COCCO1	51.4% (active)
COc1ccccc1S(=O)(=O)c1c(C)cc(C)[nH]c1=O	-6.18% (inactive)
COc1ccc(CNc2nnnn2C)cc1	-1.69% (inactive)
